In PubChem BioAssay (EPA / NIEHS) one finds AC50 and outcome data, which are given here for 40 molecules.

Broadly, the AC50 is the concentration at which the activity in the assay is half-maximal.

The structures appear in SMILES notation. The source made the active and inactive calls. The calls were made as follows: active = hit-call score of the fitted dose curve at least 0.9, where 1 is the maximum; inactive = score below 0.9.

Read-out in the assay: MYC, MYC (gene 4609)
Kind of assay: LTEA_HepaRG_MYC: Life Technologies and Expression Analysis (LTEA) Assay for MYC using HepaRG (AID 2283518). The settings on record: mRNA level, 48 h; actives raise or lower the signal. The protocol:
LTEA_HepaRG is a cell based, multiplexed-readout assay that uses HepaRG, a human liver cell line, with measurements taken at 48 hours after chemical dosing on a 96-well plate.LTEA_HepaRG_MYC is one of 102 assay component(s) measured in the LTEA HepaRG cell culture assay. It is a marker of Cell proliferation, survival, death.Data from the assay component LTEA_HepaRG_MYC was analyzed into 1 endpoint. This assay endpoint, LTEA_HepaRG_MYC, was analyzed with bidirectional fitting relative to DMSO as the negative control and baseline of activity. Using a type of inducible reporter, measures of mRNA induction for gain or loss-of-signal activity can be used to understand regulation of transcription factor activity. To generalize the intended target to other relatable targets, this assay endpoint is annotated to the dna binding intended target family, where the subfamily is basic helix-loop-helix leucine zipper.
A total of 1060 chemcials from the ToxCast library were tested in eight-point concentration-response experiments. Cell culture and cytotoxicity assays were conducted at Thermo Fisher Scientific's Custom Services facility (Madison, WI). A single lot of human HepaRG cells (Thermo Fisher Scientific, Frederick, MD) was used for the cell culture experiments. 96-well format collagen type I coated plates of human HepaRG cells were prepared using established methods. Briefly, cryopreserved HepaRG cells were thawed, plated at a density of approximately 100,000 cells/well in HepaRG Thaw, Plate, and General Purpose media (HPRG770, Thermo Fisher Scientific), and incubated for 48 hours. 0.5% DMSO was selected as vehicle control to balance the requisite need of DMSO in HepaRG cultures to maintain differentiation (for example, baseline metabolism, proportions of hepatocytes vs. cholangiocytes), while enabling further hepatic receptor pathway activation (for example, PXR and CAR) in response to chemical exposure. 48 hours after plating, the culture medium was replaced with HepaRG Serum-Free Incudtion Media. Cells were exposed to each test chemical in duplicate and maintained in CO2 incubators for another 48 hours. Chemical plates were thawed to room temperature and 200x concentrations of treatment groups were prepared. 8-point conentration-reponse curves were made with the highest exposure at 100 uM, followed by half-log dilutions, all in 0.5% DMSO. Each test plate contained variouse controls, induction positive controls (1mM phenobarbital), cytotoxicity positive controls ([…] aflatoxin B1), vehicle controls (0.5% DMSO), and total lysis controls (0.5% DMSO). Cell morphology images were taken using an Essen IncuCyte FLR automated microscope, with six 96-well plates imaged in about 24 minutes. Images were captured and exported and JPEG files. Spent culture media was transfered to black-well plates for the LDH assay, and remaining media was sorted at -80 C for later use. Cells were treated with RLT buffer and frozen until shipped for gene expression analysis. Total RNA was isolated from the cell suspension in 75 uL of Buffer RLT (Qiagen, Germantown, MD 20874) by Quintiles/Expression Analysis (Durham, NC) using a custom isolation procedure. Total RNA from each plate well was transferred to a preamplification plate. Fluidigm's 96.96 Dynamic ArrayTM (Fluidigm, Amsterdam, the Netherlands) technology was used for gene expression analyses by quantitative reverse transcription polymerase chain reaction (qRT-PCR, performed by Quintiles/Expression Analysis, Durham, NC)89. Standard TaqManTM Assays (Applied Biosystems/ThermoFisher Scientific, Foster City, CA) were used to assess the expression of 93 genes selected based on their selectivity and sensitivity to important hepatic receptors known to be modulated by environmental chemicals; importance in human hepatocyte functionality; and hepatotoxicity. […]
In the case of `Nc1nc(=S)c2[nH]cnc2[nH]1`, the AC50 is 11.4 µM (active).
`CC(=O)O`: the call was inactive.
The same measure, in the same setting: to `COC(=O)CCC(=O)OC` belongs “inactive”.
Turning to `Cc1cc(Cc2ccc(N)c(C)c2)ccc1N`, the molecule was called inactive.
Regarding `C=CCCCCCCCCCCCC`, the result was inactive.
As for `CN(C)C(=O)NC1(c2ccccc2)CCN(CC[C@@]2(c3ccc(F)c(F)c3)CN(C(=O)c3ccccc3)CCO2)CC1`, the result was inactive.
For `CC(COCC(C)OC(=O)c1ccccc1)OC(=O)c1ccccc1` (stereo not given), the molecule was classed as inactive.
For the molecule `NCCOCCOCCN`, the molecule was called inactive.
As for `Cn1cnc2c1c(=O)[nH]c(=O)n2C`, the outcome was inactive.
On to `Cc1c(C)c2c(c(C)c1O)CCC(C)(COc1ccc(CC3SC(=O)NC3=O)cc1)O2` (stereo not given), for which the call was inactive.
Turning to `C#CC(O)C(CC)CCCC` (stereo not given), the molecule was classed as inactive.
`CC(=O)OC1CC(C)OC(C)O1` (stereo not given): the result was inactive.
For the molecule `O=C(N[C@@H](c1ccccc1)[C@@H]1CCCCN1)c1cccc(C(F)(F)F)c1Cl`, the AC50 was 50 µM (active).
With `CO[C@@H]1COCC[C@@H]1N[C@@H]1CC[C@@](C(=O)N2CCc3ncc(C(F)(F)F)cc3C2)(C(C)C)C1`, the molecule was called inactive.
Same read-out and setting: to `CC(C)c1cccc(C(C)C)c1` belongs “inactive”.
With `O=C1CCCCC1`, the result was inactive.
As for `CC(N)=O`, the call was inactive.
Take `Oc1ccccc1O`: the call was inactive.
As to `CC(C)(C)c1ccccc1`, the call was inactive.
On to `CCCCOC(=O)CCCCC(=O)OCCCC`, for which the outcome was inactive.
`CC(C)OC(=O)C(C)(C)Oc1ccc(C(=O)c2ccc(Cl)cc2)cc1`: the molecule was classed as inactive.
On to `CC(C)COC(=O)CCCCC(=O)OCC(C)C`, for which the call was inactive.
On to `CC(=O)OCC(COC(C)=O)OC(C)=O`, for which the call was inactive.
Still for that read-out and setting: to `CC1(C)C(=O)NC(=O)N1CO` belongs “inactive”.
On to `CC1=C(C)S(=O)(=O)CCS1(=O)=O`, for which the AC50 is 72.6 µM (active).
With `Cc1cc(SC2=C(O)C[C@@](CCc3ccc(N)cc3)(C(C)C)OC2=O)c(C(C)(C)C)cc1CO`, the outcome was inactive.
As to `O=C(NS(=O)(=O)/C=C/c1cccs1)c1ccc(F)cc1Br`, the molecule was called inactive.
Regarding `NC1CCCCC1`, the molecule was called inactive.
Regarding `CCc1cc(C2=C(C(=O)O)N(c3ccccc3C(F)(F)F)S(=O)(=O)c3ccccc32)cc2c1OCO2`, the AC50 is 56.7 µM (active).
`NC=O`: the result was inactive.
`CCN(CC)CCOc1ccc(C(=C(Cl)c2ccccc2)c2ccccc2)cc1`: the AC50 was 56.1 µM (active).
`Cc1occc(=O)c1O`: the molecule was classed as inactive.
On to `CC(C)c1cccc(C(C)C)c1NC(=O)NS(=O)(=O)c1cc(C(C)(C)O)co1`, for which the outcome was inactive.
As to `S=c1[nH]c2ccccc2s1`, the molecule was classed as inactive.
In the case of `N[C@@H](Cc1c[nH]c2ccccc12)C(=O)O`, the outcome was inactive.
Take `CC(C)NCC(O)c1ccc(O)c(O)c1` (stereo not given): the result was inactive.
Consider `NC(=Nc1ccccc1)Nc1ccccc1`, for which the result was inactive.
For `Cc1cn([C@H]2C=C[C@@H](CO)O2)c(=O)[nH]c1=O`, the result was inactive.
Consider `O=Cc1ccccc1C=O`, for which the molecule was classed as inactive.
For the molecule `O=C(O)c1[nH]n(-c2ccc(S(=O)(=O)O)cc2)c(=O)c1N=Nc1ccc(S(=O)(=O)O)cc1`, the molecule was called inactive.
